39 compounds from PubChem BioAssay (NCATS) can be followed below.

Unmarked numbers belong to inactive results. For part of these data: Potency and affinity values are given separately. Active and inactive are the calls of the source. The rule behind the calls is not given here.
Throughout, for efficacy: 0% is about no effect.

For the first experiment the following is noted: Ebola virus entry assay, green fluorescence channel.
As to `CC(=O)N[C@H]1[C@H]([C@H](O)[C@H](O)CO)OC(C(=O)O)=C[C@@H]1N=C(N)N`, the efficacy is -18.6%.
Take `CCCCCCc1ccc(O)cc1O`: the efficacy was -21%.
Consider `COc1ccc2[nH]c(S(=O)Cc3ncc(C)c(OC)c3C)nc2n1` (stereo not drawn), for which the efficacy was 29.9%.
Turning to `C[N+]1(CC2COC(c3ccccc3)(C3CCCCC3)O2)CCCCC1` (stereo not drawn), the efficacy was 48.1%.
Regarding `O=C(O)CCC(=O)Nc1ccc(S(=O)(=O)Nc2nccs2)cc1`, the efficacy was -34.8%.
`CC(NC(CCc1ccccc1)C(=O)O)C(=O)N1C(=O)N(C)CC1C(=O)O` (stereo not drawn): the efficacy is -14.7%.
`N[C@@H](Cc1c[nH]c2ccc(O)cc12)C(=O)O`: the efficacy was 27.4%.
Consider `CCn1cc(C(=O)O)c(=O)c2cc(F)c(N3CCN(C)CC3)cc21`, for which the efficacy is -16.7%.
As to `O=C(O)Cc1ccccc1`, the efficacy was -19.3%.
The same measure, in the same setting: for `CN(C)C(=O)Oc1cc(OC(=O)N(C)C)cc(C(O)CNC(C)(C)C)c1` (stereo not drawn) the value was 18.9%.
Turning to `CCCn1cnc2c1c(=O)n(CCCCC(C)=O)c(=O)n2C`, the efficacy is 33.9%.
As to `N#Cc1nn(-c2c(Cl)cc(C(F)(F)F)cc2Cl)c(N)c1S(=O)C(F)(F)F` (stereo not drawn), the efficacy is 9.5%.
As for `CCCOC(=O)Cc1ccc(OCC(=O)N(CC)CC)c(OC)c1`, the efficacy was -14.5%.
Turning to `CCCc1ncc(C[n+]2ccccc2C)c(N)n1`, the efficacy is -20.5%.
`O=C1c2ccccc2S(=O)(=O)N1CCCCN1CCN(c2ncccn2)CC1`: the efficacy is 29.9%.
Regarding `Nc1ccn(C2CO[C@H](CO)O2)c(=O)n1` (stereo partly drawn), the efficacy was -24%.
Regarding `NC[C@H]1O[C@H](O[C@H]2[C@H](O)[C@@H](O[C@H]3O[C@H](CO)[C@@H](O)[C@H](N)[C@H]3O)[C@H](N)C[C@@H]2N)[C@H](N)[C@@H](O)[C@@H]1O`, the efficacy was -12.5%.
`CCOC(=O)CN1CCCC1=O`: the efficacy was 24%.
Take `CC(=O)OCC(=O)NCCCOc1cccc(CN2CCCCC2)c1`: the efficacy was -11.5%.
On the same count and under the same terms, for `COc1cccc2c1C(=O)c1c(O)c3c(c(O)c1C2=O)C[C@@](O)(C(=O)CO)C[C@@H]3O[C@H]1C[C@H](N)[C@H](O[C@@H]2CCCCO2)[C@H](C)O1` the value was 15.3%; for `CCOC(=O)NC(C)(C)Cc1ccc(Cl)cc1`, -26.2%.
Regarding `CC(C)C(=O)Nc1cccc(C2CN3CCSC3=N2)c1` (stereo not drawn), the efficacy is -12.5%.
Consider `CC(O)COc1ccccc1` (stereo not drawn), for which the efficacy was 11.7%.
Consider `c1ccc(CC2=NCCN2)cc1`, for which the efficacy was -17.9%.
Still for that read-out and setting: the result for `CN1CC(=O)N2[C@H](c3ccc4c(c3)OCO4)c3[nH]c4ccccc4c3C[C@@H]2C1=O` reads 22.3%.
Same read-out and setting: the result for `CCCCCCCC/C=C\CCCCCCCCN` reads 12.8%; that for `O=C(Nc1ccc(C(=O)O)c(O)c1)c1ccccc1`, -10.4%; that for `O=C1Nc2cc(Cl)ccc2Oc2ccccc21`, -23%.
Regarding `CCN(CC)CCN`, the efficacy was -14.9%.
In the case of `CCCCC1C(=O)NC(=O)N(C2CCCCC2)C1=O` (stereo not drawn), the efficacy was 18.4%.
Consider `CC(C)Cc1ccc(C(C)C(=O)OCc2ccccn2)cc1` (stereo not drawn), for which the efficacy is -17.6%.
Consider `CC(=O)Nc1cccc(O)c1`, for which the efficacy was 28%.
Turning to `O=C1NC(=O)[C@@]2(CCOc3ccc(F)cc32)N1`, the efficacy was -52%.
As for `CNC(=O)Oc1ccc2c(c1)[C@]1(C)CCN(C)[C@@H]1N2C`, the efficacy was 20.2%.
Consider `O=C1CC2(CCCC2)CC(=O)N1CCCCN1CCN(c2ncccn2)CC1`, for which the efficacy is 11.1%.
The same measure, in the same setting: the result for `CCN(CC)CC(=O)Nc1c(C)cccc1C` reads 11%.
As for `COC(=O)C1=C(C)NC(C)=C(C(=O)OC)C1c1ccccc1[N+](=O)[O-]`, the efficacy was 16.8%.
On the same count and under the same terms, the result for `Nc1c(CC(=O)O)cccc1C(=O)c1ccc(Br)cc1` reads 18.5%; that for `OC[C@H]1O[C@@H](OCCc2ccc(O)cc2)[C@H](O)[C@@H](O)[C@H]1O`, -19%.

The conditions of the next experiment: Ebola virus entry assay, blue channel fluorescence.
Regarding `CC(=O)N[C@H]1[C@H]([C@H](O)[C@H](O)CO)OC(C(=O)O)=C[C@@H]1N=C(N)N`, the AC50 is 2820 nM (active).
In the case of `CCCCCCc1ccc(O)cc1O`, the call was inactive.
With `COc1ccc2[nH]c(S(=O)Cc3ncc(C)c(OC)c3C)nc2n1` (stereo not drawn), the outcome was inactive.
Same read-out and setting: the result for `C[N+]1(CC2COC(c3ccccc3)(C3CCCCC3)O2)CCCCC1` (stereo not drawn) reads “inactive”; that for `O=C(O)CCC(=O)Nc1ccc(S(=O)(=O)Nc2nccs2)cc1`, “inactive”; that for `CC(NC(CCc1ccccc1)C(=O)O)C(=O)N1C(=O)N(C)CC1C(=O)O` (stereo not drawn), “inactive”.
On to `N[C@@H](Cc1c[nH]c2ccc(O)cc12)C(=O)O`, for which the outcome was inactive.
Regarding `CCn1cc(C(=O)O)c(=O)c2cc(F)c(N3CCN(C)CC3)cc21`, the compound was classed as inactive.
The same measure, in the same setting: for `O=C(O)Cc1ccccc1` the value was “inactive”.
Consider `CN(C)C(=O)Oc1cc(OC(=O)N(C)C)cc(C(O)CNC(C)(C)C)c1` (stereo not drawn), for which the call was inactive.
On the same count and under the same terms, the result for `CCCn1cnc2c1c(=O)n(CCCCC(C)=O)c(=O)n2C` reads “inactive”; that for `N#Cc1nn(-c2c(Cl)cc(C(F)(F)F)cc2Cl)c(N)c1S(=O)C(F)(F)F` (stereo not drawn), “inactive”; that for `CCCOC(=O)Cc1ccc(OCC(=O)N(CC)CC)c(OC)c1`, “inactive”.
For the compound `CCCc1ncc(C[n+]2ccccc2C)c(N)n1`, the outcome was inactive.
In the case of `O=C1c2ccccc2S(=O)(=O)N1CCCCN1CCN(c2ncccn2)CC1`, the result was inactive.
As for `Nc1ccn(C2CO[C@H](CO)O2)c(=O)n1` (stereo partly drawn), the call was inactive.
The same measure, in the same setting: for `NC[C@H]1O[C@H](O[C@H]2[C@H](O)[C@@H](O[C@H]3O[C@H](CO)[C@@H](O)[C@H](N)[C@H]3O)[C@H](N)C[C@@H]2N)[C@H](N)[C@@H](O)[C@@H]1O` the value was “inactive”; for `CCOC(=O)CN1CCCC1=O`, “inactive”; for `CC(=O)OCC(=O)NCCCOc1cccc(CN2CCCCC2)c1`, “inactive”.
Regarding `COc1cccc2c1C(=O)c1c(O)c3c(c(O)c1C2=O)C[C@@](O)(C(=O)CO)C[C@@H]3O[C@H]1C[C@H](N)[C@H](O[C@@H]2CCCCO2)[C@H](C)O1`, the call was inactive.
Same read-out and setting: the result for `CCOC(=O)NC(C)(C)Cc1ccc(Cl)cc1` reads “inactive”.
As for `CC(C)C(=O)Nc1cccc(C2CN3CCSC3=N2)c1` (stereo not drawn), the call was inactive.
The same measure, in the same setting: for `CC(O)COc1ccccc1` (stereo not drawn) the value was “inactive”; for `c1ccc(CC2=NCCN2)cc1`, “inactive”.
Still for that read-out and setting: the result for `CN1CC(=O)N2[C@H](c3ccc4c(c3)OCO4)c3[nH]c4ccccc4c3C[C@@H]2C1=O` reads “inactive”; that for `CCCCCCCC/C=C\CCCCCCCCN`, “inactive”; that for `O=C(Nc1ccc(C(=O)O)c(O)c1)c1ccccc1`, “inactive”.
On to `O=C1Nc2cc(Cl)ccc2Oc2ccccc21`, for which the compound was classed as inactive.
As to `CCN(CC)CCN`, the compound was classed as inactive.
Consider `CCCCC1C(=O)NC(=O)N(C2CCCCC2)C1=O` (stereo not drawn), for which the result was inactive.
As to `CC(C)Cc1ccc(C(C)C(=O)OCc2ccccn2)cc1` (stereo not drawn), the compound was classed as inactive.
Turning to `CC(=O)Nc1cccc(O)c1`, the result was inactive.
As to `O=C1NC(=O)[C@@]2(CCOc3ccc(F)cc32)N1`, the compound was called inactive.
Take `CNC(=O)Oc1ccc2c(c1)[C@]1(C)CCN(C)[C@@H]1N2C`: the result was inactive.
With `O=C1CC2(CCCC2)CC(=O)N1CCCCN1CCN(c2ncccn2)CC1`, the compound was classed as inactive.
For the compound `CCN(CC)CC(=O)Nc1c(C)cccc1C`, the compound was classed as inactive.
Regarding `COC(=O)C1=C(C)NC(C)=C(C(=O)OC)C1c1ccccc1[N+](=O)[O-]`, the result was inactive.
Still for that read-out and setting: the result for `Nc1c(CC(=O)O)cccc1C(=O)c1ccc(Br)cc1` reads “inactive”; that for `OC[C@H]1O[C@@H](OCCc2ccc(O)cc2)[C@H](O)[C@@H](O)[C@H]1O`, “inactive”.
